Screening data (PubChem)
In the library only some 2.8% were active in any assay of this set; here they are far more common.
GAA850 FXN act = frataxin GAA850 promoter activation; activation, % at 6 µM; AID 540364; HEK293 lucGAA850 FXN promoter luciferase reporter, 24 h; percent of 10 µM SAHA response; 360,000 compounds, 0.56% hits;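 active = activation above the average of all compounds screened plus 3 SD, cutoff fixed separately per campaign, cut at about 7.5% in these data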;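 note: 0% = DMSO wells and 100% = 10 µM SAHA wells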
esBAF inh = SWI/SNF esBAF complex inhibition; mouse ES cells, Bmi1-luciferase knock-in reporter, 24 h; 100% = twice the neutral-well signal; reporter increase, % at 12.5 µM; 350,000 compounds, 2% hits; AID 602393; in the data active = activation above about 40%; inconclusive = no clear call, values can overlap the other calls;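 note: 0% = median of the plate's neutral control wells and 100% = double that signal; a rise in the Bmi1 reporter signal indicates esBAF inhibition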
Wnt bcat act = Wnt/beta-catenin pathway activation | Wnt/beta-catenin reporter cell assay, activator, plate reader | activation, % at 9.35 µM | 300,000 compounds, 1.2% hits | AID 743398; in the data active = activation above about 30%, passing the limit was not always enough; inconclusive = no clear call, values can overlap the other calls;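 note: 0% = neutral control wells and 100% = positive control wells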
MITF TRPM1 HTS = activators of MITF-driven TRPM1 promoter activity in SK-MEL-5 cells; SK-MEL-5 TRPM1-promoter luciferase, 24 h; % of positive control, neutral wells = 0; activation, % at 12.5 µM; 300,000 compounds, 0.75% hits;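 active = mean activation of at least 80% with every replicate also reaching 80%; inconclusive = mean reaches 80% but some replicate falls short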;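 note: 0% = neutral control wells and 100% = parthenolide positive control wells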
The depositor's hits bear a star; ? = inconclusive; / = no result given.

SMILES	GAA850 FXN act	esBAF inh	Wnt bcat act	MITF TRPM1 HTS
COc1ccc(N/C=C/C(=O)c2ccccc2)cc1	-0.6	-52.8	-1.0	/
CC(/C=C/c1ccccc1)=N/O	-0.2	27.2	/	15.9
Cc1cccc(C(=O)OCC(=O)c2ccc3c(c2)OCO3)c1O	3.1	5.6	57.3*	118.9*
N/C(=N\OC(=O)Cc1cccc2ccccc12)c1ccccn1	2.2	/	42.2*	79.2
Cc1cc(C[n+]2cc(Cl)ccc2N)c2ncccc2c1	-0.9	0.3	-0.6	1.7
Cc1ccc(S(=O)(=O)Nc2ccc3c(c2)C(=O)N([C@@H](C)CO)C[C@H](C)[C@@H](CN(C)C(=O)Nc2ccc(F)cc2)O3)cc1	/	-3.3	/	/
O=C(COc1ccccc1Cl)Nc1cccnc1	0.0	/	0.1	55.7
COc1cc(NC(=O)c2ccc3snnc3c2)cc(OC)c1	3.8	46.9*	23.1	59.2
COc1ccc(CNc2oc(-c3ccccc3)nc2C#N)cc1	1.6	-0.2	5.8	5.1
Cc1ccc(NC(=O)C(=O)NCCCN2CCCC2=O)c(C)c1	1.6	39.6	1.8	31.1
COc1cc2ccccc2cc1C(=O)NC1CCCCC1	3.1	45.5*	23.7	73.9
CCc1ccc(-c2csc(NC(=O)C3=COCCO3)n2)cc1	1.9	74.7*	?	82.3*
Cc1cccc(C(=O)OCC(=O)c2c(C)[nH]c3ccccc23)c1O	3.4	72.8*	37.1*	81.6*
O=C(c1cc2cc(Cl)ccc2o1)N1CCCCCC1	1.9	65.0*	-1.1	129.8*
CCC(=O)n1nc(-c2ccco2)nc1SCc1ccccc1	3.1	29.7	10.9	29.8
COc1ccc(NC(=O)c2cnc3sccn3c2=O)cc1	2.6	/	41.9*	19.2
O=C(CNCc1ccccc1Cl)Nc1ccc2c(c1)OCCO2	4.6	52.5*	3.2	?
CC(C)NC(=O)c1cc(-c2ccc(Br)cc2)on1	4.3	32.4	/	111.1*
C[C@@H]1CCCCO[C@H](CN(C)C(=O)Nc2ccc(F)cc2)[C@@H](C)CN([C@@H](C)CO)C(=O)c2cc(NC(=O)c3ccncc3)ccc2O1	/	4.0	/	/
COc1ccc(S(=O)(=O)N(C)C[C@H]2Oc3c(NC(=O)Nc4cccc5ccccc45)cccc3C(=O)N([C@@H](C)CO)C[C@@H]2C)cc1	/	2.9	/	/
CC(C)NC(=O)N(C)C[C@@H]1Oc2ccc(NC(=O)c3ccncc3)cc2C(=O)N([C@H](C)CO)C[C@H]1C	/	-4.4	/	/
COc1cccc(CN(C)C[C@@H]2OCc3cn(nn3)CCCC(=O)N([C@@H](C)CO)C[C@@H]2C)c1	/	-2.1	/	/
COc1ccc(S(=O)(=O)N(C)C[C@H]2Oc3ccc(NC(=O)Nc4c(C)noc4C)cc3C(=O)N([C@@H](C)CO)C[C@H]2C)cc1	/	-2.0	/	/
Cc1oc(-c2cccc(F)c2)nc1CN1CCCN(C(=O)c2ccco2)CC1	-0.2	2.7	4.5	1.1
Cc1cc(C(=O)Nc2ccc3c(c2)CCC3)ccc1[N+](=O)[O-]	3.6	/	51.3*	/
SMILES	GAA850 FXN act	esBAF inh	Wnt bcat act	MITF TRPM1 HTS
CC(C)(C)c1ccc(N2C(=O)Cc3c2nc(N)c(C#N)c3N)cc1	2.0	51.1*	/	/
COc1cc(/C=C/C(=O)N2C(=O)c3cccc(N)c3C2=O)cc(OC)c1OC	5.1	20.1	134.7*	-12.5
Cc1cccc(N2C(=O)N3[C@H](c4ccc(Cl)cc4)[C@@H]4C(=O)N(C5CCCCC5)C(=O)[C@@H]4[C@]3(Cc3ccc(Cl)cc3)C2=O)c1	10.3*	/	/	3.6
CC=Cc1ccc2n(c1=O)C[C@@H]1[C@@H](CO)[C@H](C(=O)NCc3ccccn3)N(CC3CC3)[C@H]21 (mixture of isomers)	/	1.1	/	/
CCCNC(=O)c1n[nH]c(=O)c2ccccc12	1.7	-4.9	/	1.6
COCC(=O)N(C)C[C@H]1Oc2cc(-c3ccc(OC)cc3)ccc2S(=O)(=O)N([C@H](C)CO)C[C@@H]1C	/	0.8	/	/
COc1ccc(NC(=O)c2cc3cc(OC)ccc3oc2=O)cc1	0.3	16.6	8.7	14.2
Cc1ccc(NC(=S)NCCc2ccccc2)nc1	7.2	/	8.2	84.3*
CCc1nnc(NC(=O)CSc2ccc(-c3ccc(-n4cccn4)cc3)nn2)s1	6.8	/	28.4	81.7*
COc1ccc(C(=O)C=Cc2cccs2)c(O)c1	5.5	45.0*	48.2*	68.6
Cn1cnc(S(=O)(=O)N2C[C@H](O)COC[C@@H]3O[C@H](CC(=O)NCc4ccc(F)cc4)CC[C@H]32)c1	/	-2.4	/	/
O=S(=O)(c1cccs1)N1CCCc2cccc(O)c21	3.5	45.0*	47.9*	95.1*
CCOc1ccc2nc(N3CCC(C(=O)Nc4nnc(CC)s4)CC3)sc2c1	3.5	48.0*	1.7	34.2
O=C(Nc1ccccc1)OC1CCS(=O)(=O)C1 (configuration not stated)	-1.8	/	-2.1	-14.7
O=C(Nc1nc(-c2ccc(F)c(F)c2)cs1)C1=COCCO1	2.9	52.6*	8.6	62.3
